A selection: hits, their analogues and other compounds. The true share with any hit is near 3.1%.
uPA generation: inhibitors of cell surface uPA generation; cell surface uPA generation assay, qHTS; Potency, µM (titrated, usually from 38.3 µM), for the others: top-dose activity change, negative = inhibition, hits mostly inhibitors; hit rate 0.31% among 330,000; active = well fitted inhibition curve with a large enough effect; inconclusive = small, poorly fitted or top-dose-only effect; inactive = no such curve, though single readings can be large or run the other way; tested in mouse RAW 264.7 cells; note: potency is the fitted concentration of half-maximal effect; % is set by controls: 0 for no effect and ±100 for the full control effect; nearly all actives have a fitted effect of over 55% in size
RGS4 inh: human RGS4 inhibition | AID 504845 | Potency, µM (titrated, usually from 114 µM), inactives show at the highest dose activity change, negative = inhibition, hits mostly inhibitors | hit rate 0.039% among 390,000 | Transcreener GDP fluorescence polarization, RGS4-accelerated GTP hydrolysis | P49798; active = well fitted inhibition curve with a large enough effect; inconclusive = small, poorly fitted or top-dose-only effect; inactive = no such curve, though single readings can be large or run the other way; note: potency is the fitted concentration of half-maximal effect; % is set by controls: 0 for no effect and ±100 for the full control effect; nearly all actives have a fitted effect of over 75% in size
Target sequence (P49798 whole entry, looked up): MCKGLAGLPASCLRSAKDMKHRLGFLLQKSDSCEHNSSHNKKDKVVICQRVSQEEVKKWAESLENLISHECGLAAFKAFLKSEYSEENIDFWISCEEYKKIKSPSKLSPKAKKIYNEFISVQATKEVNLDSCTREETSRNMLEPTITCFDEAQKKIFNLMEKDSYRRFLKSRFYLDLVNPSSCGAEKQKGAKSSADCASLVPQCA
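MLSMR compounds (23 nl, pin-transferred) preincubated 10 min at room temperature with a 500nM (2x) first reagent, then RGS4 at 900nM (2x) plus Transcreener GDP mix added; fluorescence polarization (620/688 nm) read before and after 90 min at 30 °C.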
DRD3 antagonist: D3 dopamine receptor (human) antagonism | P35462 | D3R cells, DiscoveRx beta-arrestin luminescence, antagonist mode; active compounds read low | max response, negative = inhibition, % | hit rate 2.5% among 360,000; in the data active = max response below about -50%; inconclusive = no clear call, values can overlap the other calls; note: % is set by controls: 0 for no effect and ±100 for the full control effect
Target sequence (P35462 whole entry, looked up): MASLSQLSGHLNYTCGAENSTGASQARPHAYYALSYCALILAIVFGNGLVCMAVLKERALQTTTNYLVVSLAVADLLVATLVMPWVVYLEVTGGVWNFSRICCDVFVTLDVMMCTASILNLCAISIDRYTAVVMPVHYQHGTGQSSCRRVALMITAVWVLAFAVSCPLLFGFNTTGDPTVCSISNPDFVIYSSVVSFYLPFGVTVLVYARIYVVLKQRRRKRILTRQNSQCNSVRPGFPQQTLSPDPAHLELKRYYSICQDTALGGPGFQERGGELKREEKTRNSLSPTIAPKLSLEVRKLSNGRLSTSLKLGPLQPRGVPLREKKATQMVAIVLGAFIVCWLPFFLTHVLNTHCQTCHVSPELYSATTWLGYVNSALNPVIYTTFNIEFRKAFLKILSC
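Cells expressing the human receptor were seeded at 1500 cells/well, incubated overnight at 37 degrees C in 5% CO2, then exposed to library compounds with dopamine controls for 90 minutes at 37 degrees C before luminescent detection.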
D3 ag: D3 dopamine receptor (human) agonism; P35462; D3R DiscoveRx beta-arrestin cells, luminescence, 90 min; max activation, %; hit rate 0.58% among 410,000; in the data active = max activation above about 30%; note: 0% is about no effect
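Cells at 1500/well, incubated overnight, then treated with pinned compounds (dopamine as control) for 90 min at 37 degrees C. DiscoveRx reagent added for 30 - 60 minutes at room temperature; luminescence read.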
The depositor's hits bear a star; ? = inconclusive; . = not tested or not shown; [ ] = remark or other dose.

SMILES | uPA generation | RGS4 inh | DRD3 antagonist | D3 ag
O=C(CC1(O)C(=O)N(CCc2ccccc2)c2ccc(Br)cc21)c1ccccc1O (configuration not stated) | . | -53% | . | -21
COc1cc2c(-c3ccccc3Cl)nc3c(c(C)nn3-c3ccccc3)c2cc1OC | . | -6% | . | 59*
CCN(Cc1cnn(C)c1)Cc1nc(Cc2ccccc2Cl)no1 | -4% | 9% | -11 | 42*
COC(=O)c1sccc1NC(=O)Nc1cc(C)cc(C)c1 | 1% | 9% | 15 | 5
O=C(Nc1nnc(SCc2ccc(F)cc2)s1)c1ccc2c(c1)C(=O)N(c1ccccc1Cl)C2=O | 0% | 8% | 49 | 53*
COc1ccc(F)c(CN2CCCC(CO)(Cc3cccc(Cl)c3)C2)c1 (configuration not stated) | 21% | -4% | ? | -14
COc1ccc(NC(=S)N(CCC(C)C)C2CCN(C(C)=O)CC2)cc1 | -2% | 20% | 3 | -1
CCN(CC)C(=O)[C@H]1CC(CC(=O)NCCc2ccccn2)C(=O)N2CCc3c([nH]c4ccccc34)[C@]12C (some centres not stated) | 6% | 19% | -55* | -21
CC(C)CC1C(C#N)=C(N)OC2=C1C(=O)CC(c1ccccc1)C2 (configuration not stated) | -25% | 6% | -63* | -16
O=C(NCCc1ccccc1)C1COc2ccccc2O1 (configuration not stated) | -11% | -23% | -3 | -6
CCC(=O)NCc1nc2ccccc2n1Cc1ccccc1 | . | -8% | . | 2
COc1ccc(-c2[nH]ncc2CN2CCC(O)(c3ccc(Cl)cc3)CC2)cc1 | -2% | -3% | ? | -13
O=C(Nc1cccc(Cl)c1)c1ccc(NCCCN2CCOCC2)c([N+](=O)[O-])c1 | -16% | 5% | -89* | -12
CCn1c2ccccc2c2cc(NC(=O)COC(=O)c3cc(OC)c(OC)cc3OC)ccc21 | -4% | -11% | 22 | 54*
COc1cccc(CNC(=O)CN2C(=O)CCn3nc(-c4cn(C)c5ccccc45)cc32)c1OC | . | -3% | . | -4
CCC(C)c1ccccc1OCCOCCN1CCCC1 (configuration not stated) | 3% | 16% | -52* | -25
O=C(Nc1cccc(C(F)(F)F)c1)Nc1nnc(N2CCCCCC2)s1 | . | 13% | . | 3
OCCC1CN(Cc2nc(-c3ccccc3)cs2)CCN1C1CCCC1 (configuration not stated) | 3% | -17% | -6 | -17
CC1(C)CC1C(=O)Nc1ccc([N+](=O)[O-])cc1Br (configuration not stated) | 2% | 6% | 72 | 1
CCc1ccc2occ(CC(=O)Nc3ccccc3C(F)(F)F)c2c1 | . | -27% | . | -10
Cc1cc(C)c2c(=O)[nH]c(SCC(=O)NCc3ccccc3)nc2n1 | -19% | -4% | -19 | -5
N#Cc1c(-n2ncnc2-c2cccc(Cl)c2)sc2c1CCCCC2 | . | 4% | . | -15
O=C(Nc1ccc(Cl)cn1)c1cccc2ccccc12 | 8.9µM* | -2% | 5 | 5
O=C(CSC1=Nc2ccccc2N=C(c2ccc(F)cc2)C1)NCc1ccccc1 | . | 14% | . | -4
Cc1ccc(NC(=O)c2ccc(-n3c(C)nnc3C)cc2)cc1F | . | -34% | . | -12
SMILES | uPA generation | RGS4 inh | DRD3 antagonist | D3 ag
CC(C)(C)c1cnnn1-c1ccc(/C=N/Nc2ccc([N+](=O)[O-])cc2)cc1 | -29% | 16%[11.4 µM] | -57* | -16
COc1ccc2nc(Nc3nc(CSc4nnnn4-c4ccccc4)cc(=O)[nH]3)nc(C)c2c1 | -4% | 8% | -59* | 7
COC(=O)CN(c1cc(Cl)ccc1OC)S(=O)(=O)c1ccc(C)cc1 | -7% | 4% | -16 | -7
Cc1ccc(Cl)c(OCCCCN(C)Cc2ccccc2)c1 | . | -6% | -90* | -63
CCOc1ccc(N2CC(C(=O)Nc3nnc(Cc4ccc(OC)c(OC)c4)s3)CC2=O)cc1 (configuration not stated) | -4% | -11% | 7 | 5
O=C(NC1CCCCC1)N1CCCCCC1 | 0% | 23% | -4 | -2
Cn1c(=O)c2c(ncn2CC(=O)Nc2nc(-c3ccccc3Cl)cs2)n(C)c1=O | . | -21% | 16 | 32*
Cc1cc2oc(=O)cc(CN3CCCCC3)c2cc1C(C)C | 3% | 9% | -78* | 0
CC1CCN(c2nc(-c3cccnc3)nc3scc(-c4ccccc4)c23)CC1 | 14% | 8% | 50 | 1
CCOc1ccccc1CNC(=O)Cn1ncn2nc(-c3cccs3)cc2c1=O | . | 5% | . | 7
COc1ccc2oc(C(=O)Nc3nc(C)cs3)c(C)c2c1 | 10µM* | -19% | 11 | 1
C[C@@H](CO)NC(=O)c1ccc2c3n(nc2c1)-c1ccccc1CO3 | 1.1µM* | 13% | 14 | 1
O=C(c1cccc([N+](=O)[O-])c1)N1CCN(CCc2ccncc2)CC1 | . | 25% | . | -10
O=C(NCCN1CCN(c2ccccc2)CC1)Nc1ccc(Cl)cc1 | 4% | 11% | -55* | -24
Cc1c(Br)cccc1NC(=O)C1(C)CCN1Cc1ccc(OC(C)C)cc1 (configuration not stated) | . | . | 6 | 11
COc1cc(C(=O)/C=C/c2cccnc2)c([N+](=O)[O-])cc1OC | 8.9µM* | -44% | -73* | 0
Cc1ccc(OCCN2C(=O)c3ccccc3C2=O)c([N+](=O)[O-])c1 | 4% | -16% | -69* | -17
COc1ccc(-c2ccc3c(c2)S(=O)(=O)c2cccc(C(=O)NC[C@@H]4CCCO4)c2C3=O)cc1OC | -7% | -23% | 82 | 37*
O=C(CSC(=S)N1CCCCC1)Nc1nc(-c2ccccc2)c(-c2ccccc2)o1 | . | -35% | -52* | -40
CC1(C(=O)NC2CCN(Cc3ccccc3)CC2)CCN1Cc1cc2ccccc2o1 (configuration not stated) | . | . | -78* | -11
Cc1c(C)c2ccc(OCC(=O)N3CC[C@@]4(O)CCCC[C@H]4C3)cc2oc1=O | -1% | 5% | 11 | 33*
COC(=O)c1cc2oc3ccccc3c2n1CC(=O)Nc1ccc(OC)c(OC)c1 | . | -6% | . | 2
CN(C(=O)c1ccc2c(c1)N(Cc1cccc(Cl)c1)C(=O)c1ccccc1S2(=O)=O)C1CCCCC1 | . | -3% | . | -10
COc1ccc(N=c2ssnc2Cl)cc1 | -6% | -59%[11.4 µM] | -55* | -6
CC(=O)C(=Cc1ccc(-c2ccccc2)cc1)C(=O)c1ccccc1 | . | . | -53* | -10

High-throughput results deposited in PubChem BioAssay by National Center for Advancing Translational Sciences (NCATS).
